Source: PubChem
A selection: hits, their analogues and other compounds. The true share with any hit is near 9.2%.
ELG1 DNA repair – ELG1-dependent DNA repair inhibition; HEK293T ELG1-luciferase reporter, luminescence, 16 h; DNA damage induced by 5-fluorouridine; Potency, µM (series often up to 46.1 µM), for the others: at the top dose activity change, negative = inhibition, usual class: inhibitors; hit rate 2.3% among 330,000; AID 504467; note: % is set by controls: 0 for no effect and ±100 for the full control effect; nearly all actives have a fitted effect of over 55% in size
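Step one: seed 2,000 cells per well. Step two: pin-transfer compound or DMSO alongside 5-fluorouridine. Step three: incubate 16 hr, 37 °C, 5% CO2. Step four: add ONE-Glo, wait 30 min, read luminescence.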
ELG1 genotoxic – genotoxicity induction in ELG1-luciferase HEK293T cells. HEK293T ELG1-luciferase reporter, luminescence, 16 h. Potency, µM (series often up to 46 µM), for the others: top-dose activity change, positive = activation, actives largely listed as activators. hit rate 1.3% among 330,000. AID 504466; note: % of control where 0% means no effect; nearly all actives have a fitted effect of over 60% in size
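DMSO vehicle served as control against compound-treated ELG1-luciferase HEK293T cells; exposure lasted 16 hr at 37 °C and 5% CO2, followed by ONE-Glo luminescence detection after 30 min.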
SMN2 splice enh – enhancers of SMN2 splice variant expression; hit rate 2.8% among 210,000; HEK293 SMN2-luciferase splicing reporter, luminescence, 30-36 h; Potency, µM (doses to about 46.1 µM), for the others: top-dose activity change, positive = activation, most hits filed as activators; AID 1458; note: % of control where 0% means no effect; nearly all actives have a fitted effect of over 55% in size
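qHTS luciferase splicing reporter: luminescence rises when SMN2 exon 7 is included in transfected HEK293 cells. Compound exposure lasted 30-36 h at 37C, with 4.5 mM final sodium butyrate as control, followed by a ONE-Glo read.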
Rab9 promoter act – Rab9 promoter activation; hit rate 2.8% among 320,000; Potency, µM (titrated, usually from 9.22 µM), inactives show at the top dose activation, negative = inhibition, most hits filed as activators; Huh7 Rab9 promoter-luciferase reporter, luminescence, 24 h; AID 485297; note: % of control where 0% means no effect; nearly all actives have a fitted effect of over 60% in size
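Rab9 promoter-driven luciferase in stably transfected Huh7 cells; 1500 cells/well rested 2 h, exposed to compound in DMSO for 24 h at 37 °C, 5% CO2. Luminescence read 10 min after adding luciferase reagent at ambient temperature.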
FLuc counter – counter-screen for miR-21 project: firefly luciferase inhibitors or activators. P08659. purified FLuc, Km substrates, luminescence inhibition. Potency, µM (titrated, usually from 57.5 µM), for the others: top-dose activity change, negative = inhibition, most hits filed as inhibitors. hit rate 6.9% among 360,000;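 note: plate controls were vehicle for no effect and reference inhibitor for full effect; nearly all actives have a fitted effect of over 55% in size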
Target sequence (P08659 whole entry, looked up): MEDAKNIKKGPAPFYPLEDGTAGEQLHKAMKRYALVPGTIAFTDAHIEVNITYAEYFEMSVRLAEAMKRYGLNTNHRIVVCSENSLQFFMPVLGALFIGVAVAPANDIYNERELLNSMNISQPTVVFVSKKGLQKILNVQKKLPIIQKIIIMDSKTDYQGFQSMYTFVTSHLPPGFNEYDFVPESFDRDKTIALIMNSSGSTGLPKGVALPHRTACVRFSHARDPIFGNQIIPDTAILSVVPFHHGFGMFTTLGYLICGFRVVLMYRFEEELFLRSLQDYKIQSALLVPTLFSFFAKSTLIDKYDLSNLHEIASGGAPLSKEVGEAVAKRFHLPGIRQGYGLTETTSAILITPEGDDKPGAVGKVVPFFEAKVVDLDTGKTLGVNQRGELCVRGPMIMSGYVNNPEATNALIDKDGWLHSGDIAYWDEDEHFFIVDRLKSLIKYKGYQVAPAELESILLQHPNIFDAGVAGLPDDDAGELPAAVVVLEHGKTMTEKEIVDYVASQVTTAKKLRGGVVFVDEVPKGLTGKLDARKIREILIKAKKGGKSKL
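Purified P. pyralis luciferase, 10 nM final, with Km-level 10 uM D-luciferin and 10 uM ATP in 50 mM Tris acetate pH 7.5, 10 mM Mg acetate, 0.01% Tween-20, 0.05% BSA; 6-point qHTS titration about 60 µM downward; luminescence read.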
NPC1 promoter act – activates the NPC1 promoter | Potency, µM (titrated, usually from 9.22 µM), inactives show top-dose activation, usual class: activators | Huh7 NPC1 promoter luciferase reporter, 24 h | hit rate 2.4% among 320,000; note: % of control where 0% means no effect; nearly all actives have a fitted effect of over 60% in size
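Huh7 reporter cells (NPC1 promoter driving luciferase) are dosed with compound for 24 h at 37 °C, 5% CO2; luciferase detection reagent is then added and luminescence measured after 10 min at ambient temperature.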
Starred values were filed as active, the others as inactive; ? = inconclusive; · = not tested or not shown; [ ] = remark or other dose. Calls come from the whole dose curve; as a rule, active = well fitted curve in the direction sought with a large enough effect; inconclusive = small, poorly fitted or top-dose-only effect, or another doubt; inactive = no such curve, though single readings can be large; an effect the other way counts as inactive or inconclusive. Potency is the fitted concentration of half-maximal effect.

SMILES	ELG1 DNA repair	ELG1 genotoxic	SMN2 splice enh	Rab9 promoter act	FLuc counter	NPC1 promoter act
O=C(NCCc1ccccc1)c1cccc(Br)c1	?	?	·	2µM*	21.3µM*	3.55µM*
Cn1c(/C(C#N)=C/c2ccc(O)cc2)nc2ccccc21	?	?	·	?	12µM*	?
COC(=O)c1c(C)[nH]c(C=Nc2ccc(OC)cc2)c1C	11.8%	5.4%	·	-1.9%	7.57µM*	3.0%
COc1ccc(-n2cnc3cc(NC(=O)c4ccco4)ccc32)cc1	20.0%	14.7%	-15.9%	1.7%	13.5µM*	4.1%
COc1cc(C=O)ccc1OCc1ccc(Cl)nc1	?	?	·	9.6%	4.78µM*	-1.2%
COc1ccc(/C=C2\Oc3cc(OC(=O)N4CCOCC4)ccc3C2=O)cc1	?	-8.0%	·	-0.5%	6.75µM*	28.2%
COc1ccccc1CNC(=O)CSCc1nc(-c2ccc(OC)c(OC)c2)oc1C	·	·	-2.4%	·	-1.4%	·
c1ccc2cc(NCNc3ccc4ccccc4c3)ccc2c1	·	·	8.4%[9.22 µM]	·	·	·
CC(=O)Nc1cccc(/C(C)=N/NC(=O)c2ccc(NS(=O)(=O)c3cccs3)cc2)c1	1.2%	-4.1%	·	2.3%	?	-2.3%
COc1ccc(C(=O)N[C@H](C(=O)NCCCSc2ccccc2)C(C)C)cc1	?	-8.2%	·	·	·	·
CCOc1ccc(-c2nc(CCl)cs2)cc1	?	?	?	2.24µM*	3.01µM*	?
Cc1cc(C(=O)CSc2n[nH]c(N)n2)c(C)n1-c1cccc(F)c1	?	?	?	?	23.9µM*	28.4%
N#Cc1ccccc1CSc1nc(N)cc(N)n1	-1.2%	-2.2%	·	9.8%	-11.6%	1.3%
O=C(Nc1cc2c(cc1Cl)OCCCO2)c1ccc(F)cc1	?	?	7.94µM*	2.82µM*	12µM*	?
CCCCOc1ccc(C(=O)NCc2cn3cccc(C)c3n2)cc1	·	·	·	·	-1.1%	·
NCCNS(=O)(=O)c1cccc2c(Cl)cccc12	·	·	-9.8%	-12.6%[46.1 µM]	·	-3.2%[46.1 µM]
Cn1c(=O)n(C)c2cc(/C=N/NC(=O)c3ccc(Cl)cc3)ccc21	?	4.6%	·	2.3%	-0.9%	-4.9%
C#CCSc1nnc(-c2ccc(O)cc2)o1	?	?	?	?	?	26.8%
CN1c2ccccc2C(O)=C(C(=S)Nc2ccc(Cl)cc2)S1(=O)=O	-7.5%	-9.2%	-18.4%	-6.0%	19µM*	-2.3%
CCCc1noc(-c2cccc([N+](=O)[O-])c2)n1	0.0%	1.4%	-5.0%	-3.9%	-8.3%	-2.7%
O=C(C1CCN(S(=O)(=O)c2cccc3nsnc23)CC1)N1CCn2c1nc1ccccc12	6.51µM*	-3.6%	-19.1%	2.2%	3.2%	0.4%
CC(C)n1ncc2c(C(=O)NCc3cccnc3)cc(C3CC3)nc21	2.1%	-0.9%	·	1.1%	-0.8%	-0.1%
CC12CN3CC(c4ccccc4)(CN(C1)C3c1ccc(O)cc1)C2=O (stereo not drawn)	·	·	7.8%	·	-9.0%	·
Cc1ccc(-n2nnc3c(=O)n(CC(N)=O)cnc32)cc1	0.0%	2.1%	·	-5.6%	-0.2%	-0.7%
COC(=O)CNc1c(-c2ccccn2)nc2ccc(Br)cn12	?	1.3µM*	5.01µM*	0.891µM*	3.38µM*	1.58µM*
SMILES	ELG1 DNA repair	ELG1 genotoxic	SMN2 splice enh	Rab9 promoter act	FLuc counter	NPC1 promoter act
CC(C)c1ccc(Nc2c(-c3ccsc3)nc3ccc(Cl)cn23)cc1	·	·	0.3%	·	-4.6%	·
COc1cccc(NC(=O)CSc2nc(=O)n(Cc3cccnc3)c3c2CCC3)c1	·	·	·	·	-1.7%	·
COCCNC(=O)c1cc2c(s1)-c1ccc(Cl)cc1SC2	?	?	·	2.24µM*	6.01µM*	2.51µM*
O=C(CCCN1C(=O)C(c2ccccc2)Oc2cccnc21)Nc1ccccc1Cl (stereo not drawn)	-2.1%	-0.8%[9.26 µM]	·	?	-2.9%	0.6%
COc1cccc(C(=O)NNC(=O)c2ccccc2)c1	?	11.6µM*	·	3.55µM*	?	2.51µM*
CN(Cc1ccon1)C(=O)c1ccc2nc(Cc3cccc(Cl)c3)oc2c1	12.5%	0.2%	·	-7.9%	4.1%	5.5%
Oc1ccccc1N1CCN(c2ncnc3scc(-c4ccccc4)c23)CC1	18.3µM*	-23.3%	·	-6.3%	4.0%	-2.1%
CN(C)c1ccc(N=Nc2ccccc2C(=O)OCC(=O)N2CCCCCC2)cc1	?	1.1%	25.1µM*	21.8%	?	18.4%
C=CCc1c(C)nc(SC)nc1Nc1ccc(C(=O)O)cc1	?	4.8%	11.6%	-10.9%	-2.7%	-0.1%
CSc1ccccc1OCc1cc(C(=O)N2CCN(c3ccccc3)CC2C)no1 (stereo not drawn)	?	13.4%	·	4.47µM*	15.1µM*	?
CC(C)n1cc(/C=N/Nc2ccc(C(=O)O)cc2)c2ccccc21	?	?	·	5.6%	6.01µM*	12.2%
O=C1C=C(c2cccc3c2sc2ccccc23)C[C@@H](c2ccc(F)cc2)C1	13µM*	-1.2%	·	-2.7%	5.8%	-1.5%
CCc1nnc(SCc2ccc(F)cc2Cl)c2cc3sc(C)cc3n12	·	·	·	·	-0.4%	·
Cc1ccc(C)c(NC(=O)CCC(=O)N/N=C/c2cc([N+](=O)[O-])ccc2O)c1	13µM*	1.1%	·	0.3%	0.2%	-5.4%
CC(C)(C)OC(=O)COc1cc(F)ccc1[N+](=O)[O-]	-2.3%	2.2%	·	1.7%	5.0%	-2.8%
COc1cccc(Nc2nnc(SCN3C(=O)c4ccccc4C3=O)s2)c1	?	9.5%	27.8%	-1.3%	4.8%	0.7%
COc1cc(OC)c(OC)cc1/C=C/C(=O)c1ccc(NS(=O)(=O)c2ccc(C)cc2)cc1	14.6µM*	-4.5%	-71.2%	-10.3%	1.7%	-2.0%
COc1ccc(CC(=O)N2CCc3ccccc3C2)cc1	?	9.8%	·	-0.5%	?	-5.2%
COc1ccccc1-c1nc(-c2cccc(C)c2)no1	?	1.16µM*	4.47µM*	0.112µM*	1.2µM*	0.316µM*
O=C(Nc1c(C(=O)Nc2ccc(F)cc2)oc2ccccc12)c1cc2ccccc2o1	·	·	2.3%	·	2.69µM*	·
COc1ccc(Nc2nc(N)nc(SCc3nnc(C)s3)n2)cc1	?	?	?	?	23.9µM*	26.2%
O=C(O)CCCC(=O)Nc1cccc(C(=O)Nc2ccccc2C(=O)O)c1	-4.0%	1.7%	·	-6.8%	?	-1.1%
O=C1c2ccccc2CN2C(=O)c3ccccc3CN12	-2.6%	8.1%	·	10.8%	-2.4%	-4.5%
O=C(/C=C/N1CCOCC1)c1coc2ccccc12	?	?	·	1.41µM*	9.53µM*	1.58µM*
